# The source made the active and inactive calls. Unless noted, no rule for the calls is given here.
# What was measured:
# [1] = compounds binding Alexa647 anti-His antibody – biochemical, small-molecule microarray, 635 nm fluorescence, artefact control for SMM control protein annotation, primary screen (AID 1128); conditions: higher = more signal;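 also: score merges feature fluorescence with signal-to-noise for each printed compound spot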
# [2] = system: Human papillomavirus type 1a E7 protein (residues 1-88); experiment: HPV1a E7 small-molecule binders, primary screen, biochemical, small-molecule microarray, residues 1-88, 635 nm (AID 1129); conditions: small-molecule microarray binding, fluorescence 635 nm; higher = more signal
# [3] = target: Focal adhesion kinase 1 (Homo sapiens) (UniProt Q05397); experiment: PTK2 protein binding on printed compound slides – biochemical, small-molecule microarray, 635/667 nm fluorescence, BSA, DTT, primary screen (AID 1130); conditions: 635 nm fluorescence, higher = more signal;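 also: composite of spot emission at 667 nm and signal to noise over triplicate slides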
# Sequence of Focal adhesion kinase 1 (Homo sapiens) (Q05397 whole entry, looked up): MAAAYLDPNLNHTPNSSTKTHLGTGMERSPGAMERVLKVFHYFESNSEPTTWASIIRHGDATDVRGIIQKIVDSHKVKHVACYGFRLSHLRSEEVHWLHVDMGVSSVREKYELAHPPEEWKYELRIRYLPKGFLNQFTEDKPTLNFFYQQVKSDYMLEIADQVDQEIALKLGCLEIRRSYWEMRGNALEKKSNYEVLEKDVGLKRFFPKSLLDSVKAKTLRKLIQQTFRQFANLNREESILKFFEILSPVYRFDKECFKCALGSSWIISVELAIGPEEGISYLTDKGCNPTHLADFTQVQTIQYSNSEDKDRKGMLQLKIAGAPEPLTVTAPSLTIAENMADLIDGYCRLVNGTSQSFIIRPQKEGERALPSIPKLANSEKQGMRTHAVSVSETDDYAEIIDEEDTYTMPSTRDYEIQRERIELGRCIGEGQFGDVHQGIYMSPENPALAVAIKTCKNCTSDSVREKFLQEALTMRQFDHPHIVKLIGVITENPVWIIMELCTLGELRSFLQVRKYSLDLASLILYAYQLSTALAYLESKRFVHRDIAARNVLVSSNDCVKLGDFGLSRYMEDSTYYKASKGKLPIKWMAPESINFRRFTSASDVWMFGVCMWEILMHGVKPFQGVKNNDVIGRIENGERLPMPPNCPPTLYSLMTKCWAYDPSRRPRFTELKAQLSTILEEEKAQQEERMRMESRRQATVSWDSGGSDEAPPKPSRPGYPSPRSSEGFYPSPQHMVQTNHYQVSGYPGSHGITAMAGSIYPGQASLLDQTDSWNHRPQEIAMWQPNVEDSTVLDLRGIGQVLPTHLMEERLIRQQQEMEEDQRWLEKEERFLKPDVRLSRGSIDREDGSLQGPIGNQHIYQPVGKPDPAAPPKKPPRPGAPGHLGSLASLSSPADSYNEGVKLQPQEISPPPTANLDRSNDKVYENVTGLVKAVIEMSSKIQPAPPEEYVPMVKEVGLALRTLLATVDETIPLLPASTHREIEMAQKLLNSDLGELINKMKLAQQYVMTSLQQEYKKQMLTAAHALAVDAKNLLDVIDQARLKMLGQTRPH
# [4] = system: Fibrinogen (Alexa647-labelled); experiment: Alexa647-fibrinogen binding to printed small molecules – biochemical, small-molecule microarray, 635/667 nm fluorescence, artefact control for SMM control-protein annotation, profiling panel (AID 1131); conditions: fibrinogen-A647 binding fluorescence, higher = more signal;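 also: z-score merges 667 nm fluorescence with per-spot signal-to-noise over triplicate slides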
# [5] = target: Follistatin (Homo sapiens) (UniProt P19883); experiment: FST protein binding to printed compounds – biochemical, small-molecule microarray, 635/667 nm fluorescence, primary screen (AID 1132); conditions: 635 nm fluorescence, higher = more signal
# Sequence of Follistatin (Homo sapiens) (P19883 whole entry, looked up): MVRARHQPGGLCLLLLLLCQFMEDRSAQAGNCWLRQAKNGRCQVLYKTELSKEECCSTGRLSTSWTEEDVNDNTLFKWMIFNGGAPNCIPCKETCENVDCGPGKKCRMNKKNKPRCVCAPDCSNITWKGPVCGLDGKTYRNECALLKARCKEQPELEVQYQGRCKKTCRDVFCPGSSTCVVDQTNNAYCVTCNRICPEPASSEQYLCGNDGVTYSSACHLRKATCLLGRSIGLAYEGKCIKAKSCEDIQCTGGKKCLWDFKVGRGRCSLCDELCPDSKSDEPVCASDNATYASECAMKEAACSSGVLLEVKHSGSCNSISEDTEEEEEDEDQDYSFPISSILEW
# [6] = target: Fibroblast growth factor 2 (Homo sapiens) (UniProt P09038); experiment: basic fibroblast growth factor binding to printed compounds – biochemical, small-molecule microarray, 635/667 nm fluorescence, primary screen (AID 1133); conditions: FGF2, fluorescence 635/667, higher = more signal
# Sequence of Fibroblast growth factor 2 (Homo sapiens) (P09038 whole entry, looked up): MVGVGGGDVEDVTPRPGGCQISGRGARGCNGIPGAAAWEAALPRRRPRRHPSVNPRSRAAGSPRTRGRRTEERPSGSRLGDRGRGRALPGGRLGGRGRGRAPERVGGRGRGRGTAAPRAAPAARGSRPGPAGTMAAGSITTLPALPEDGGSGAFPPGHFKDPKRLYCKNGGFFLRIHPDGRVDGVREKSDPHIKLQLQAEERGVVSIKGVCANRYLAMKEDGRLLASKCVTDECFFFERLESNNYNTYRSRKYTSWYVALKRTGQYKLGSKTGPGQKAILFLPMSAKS
# [7] = JC-1 mitochondrial potential readout, lung cancer cells – cell-based, A549, JC-1 fluorescence, basal, 24 h, 100 nL, profiling panel (AID 1138); conditions: higher = more signal;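 also: A549 lung adenocarcinoma cells under basal conditions with no added stimulus; test concentration not given here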
# Lefty1 = Lefty1 protein binding to printed compounds – biochemical, small-molecule microarray, 635/667 nm fluorescence, primary screen (AID 1139); conditions: fluorescence 635/667, higher = more signal
# [8] = system: wheat germ agglutinin (Triticum aestivum), Alexa647-labelled; experiment: Alexa647-WGA lectin binding to printed small molecules – biochemical, small-molecule microarray, 635/667 nm fluorescence, artefact control for SMM control-protein annotation, profiling panel (AID 1140); conditions: WGA-A647 binding, 635 nm fluorescence, higher = more signal;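 also: score merges 667 nm feature emission with signal to noise over triplicate slides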
# [9] = target: Luciferin 4-monooxygenase (Photinus pyralis) (UniProt P08659); experiment: inhibition of purified Photinus pyralis luciferase – biochemical, luminescence, purified enzyme, 2006 set, primary screen (AID 1141); conditions: purified firefly luciferase, SteadyGlo luminescence, 30 min; higher = more signal, called active from +8 up or from −8 down;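 also: cell-free assay with purified firefly luciferase at 100 ng per well in PBS; test concentration not given here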
# Sequence of Luciferin 4-monooxygenase (Photinus pyralis) (P08659 whole entry, looked up): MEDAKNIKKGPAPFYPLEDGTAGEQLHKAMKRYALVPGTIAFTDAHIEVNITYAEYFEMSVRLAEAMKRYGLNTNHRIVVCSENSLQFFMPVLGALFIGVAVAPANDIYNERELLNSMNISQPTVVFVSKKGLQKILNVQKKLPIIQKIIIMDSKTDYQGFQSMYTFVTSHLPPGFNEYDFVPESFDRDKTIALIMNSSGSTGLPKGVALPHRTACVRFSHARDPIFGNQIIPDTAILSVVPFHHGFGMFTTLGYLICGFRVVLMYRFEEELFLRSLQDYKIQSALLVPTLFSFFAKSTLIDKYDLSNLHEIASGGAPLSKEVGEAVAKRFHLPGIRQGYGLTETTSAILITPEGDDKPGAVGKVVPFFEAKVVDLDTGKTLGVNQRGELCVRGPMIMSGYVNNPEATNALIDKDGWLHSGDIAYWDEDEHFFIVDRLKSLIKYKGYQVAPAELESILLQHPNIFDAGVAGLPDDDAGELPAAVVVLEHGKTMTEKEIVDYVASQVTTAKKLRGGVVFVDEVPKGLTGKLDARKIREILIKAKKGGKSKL
# [10] = system: Wnt5a (protein binding on small-molecule microarray); experiment: small molecules binding Wnt5a protein – biophysical, small-molecule microarray, 635/667 nm fluorescence, primary screen (AID 1142); conditions: 635 nm fluorescence, higher = more signal;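 also: fluorescence read at 667 nm with signal to noise per printed feature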
# [11] = ATP-based viability of Huh7 replicon cells – cell-based, CellTiter-Glo luminescence, basal, 48 h, cytotoxicity control for HCV replication inhibitor project, primary screen (AID 1143); conditions: higher = more signal, called active from +8 up or from −8 down;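 also: Huh7 hepatoma cells carrying a hepatitis C replication reporter with no stimulus; test concentration not given here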
# [12] = Pseudomonas biofilm growth suppression – PAO1 strain, BacTiter-Glo luminescence, LB-PBS, primary screen (AID 1144); conditions: P. aeruginosa PAO1 biofilm, 12 h, higher = more signal
# [13] = basal CRE-LacZ reporter activity in PC12 – cell-based, unstimulated, primary screen (AID 1145); conditions: no forskolin, luminescence, 4.5 h, higher = more signal, called active from +8 up or from −8 down
# [14] = forskolin-driven CRE-LacZ activity in PC12 – cell-based, CRE-LacZ reporter, forskolin-stimulated, primary screen (AID 1146); conditions: luminescence, 4.5 h, higher = more signal, called active from +8 up or from −8 down;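 also: PC12 cells with 6xCRE LacZ reporter stimulated by forskolin 10 µM; beta-galactosidase reporter signal reflecting CREB driven transcription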
# [15] = target: Streptavidin (Streptomyces avidinii) (UniProt P22629); experiment: compounds binding control protein streptavidin – biophysical, small-molecule microarray, 635/667 nm fluorescence, artefact control for SMM compound annotation, primary screen (AID 1147); conditions: higher = more signal;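 also: signal reflects streptavidin binding to arrayed compounds as a control protein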
# Sequence of Streptavidin (Streptomyces avidinii) (P22629 whole entry, looked up): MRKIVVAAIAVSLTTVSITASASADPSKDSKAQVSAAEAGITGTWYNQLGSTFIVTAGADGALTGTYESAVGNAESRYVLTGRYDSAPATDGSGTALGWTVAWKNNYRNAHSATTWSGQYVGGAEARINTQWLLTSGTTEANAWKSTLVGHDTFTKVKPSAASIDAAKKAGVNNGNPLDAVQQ
# [16] = probe aInhba binding on compound microarray – biochemical, small-molecule microarray, 635/667 nm fluorescence, primary screen (AID 1148); conditions: higher = more signal;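 also: score merges 667nm spot fluorescence with signal-to-noise for antibody binding to printed compounds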
# Torsin-1A (Homo sapiens) [17] = target: Torsin-1A (Homo sapiens) (UniProt O14656); experiment: TOR1A wild-type binding on microarray – cell lysate, small-molecule microarray, lysate, 635/667 nm, primary screen (AID 1149); conditions: COS7 hTOR1A-WT lysate, 635 nm fluorescence, higher = more signal
# Sequence of Torsin-1A (Homo sapiens) (O14656 whole entry, looked up): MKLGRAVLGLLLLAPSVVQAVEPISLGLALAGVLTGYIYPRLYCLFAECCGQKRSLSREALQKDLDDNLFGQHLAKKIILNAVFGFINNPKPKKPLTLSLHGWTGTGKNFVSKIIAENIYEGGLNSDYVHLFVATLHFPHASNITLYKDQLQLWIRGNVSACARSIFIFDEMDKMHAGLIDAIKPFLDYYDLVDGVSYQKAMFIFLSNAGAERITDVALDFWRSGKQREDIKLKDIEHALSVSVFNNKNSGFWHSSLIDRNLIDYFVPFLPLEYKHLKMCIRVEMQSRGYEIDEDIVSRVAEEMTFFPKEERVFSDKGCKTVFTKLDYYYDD
# Torsin-1A (Homo sapiens) [18] = target: Torsin-1A (Homo sapiens) (UniProt O14656); experiment: torsin A mutant lysate binding on microarrays – cell lysate, small-molecule microarray, COS7 lysate, 635/667 nm fluorescence, primary screen (AID 1150); conditions: COS7 hTOR1A mutant lysate, 635 nm fluorescence, higher = more signal;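 also: score pools 667 nm emission and signal to noise measuring lysate protein binding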
# [19] = system: Sonic hedgehog protein (Shh); experiment: Sonic hedgehog microarray binding compounds – biochemical, small-molecule microarray, 635/667 nm fluorescence, primary screen (AID 1151); conditions: 635 nm fluorescence, higher = more signal;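 also: Shh protein binding to compounds spotted on small-molecule microarray slides; score combines spot fluorescence intensity with signal-to-noise across triplicate slides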
smiles,measurement,setting,value
O=C1c2ccccc2C(=O)C2CC([C@H]3Oc4ccccc4S(=O)(=O)N4CCC[C@@H]34)=CCC12 (stereo not given in full),composite z-score,[1],-0.0332
same,composite z-score,[2],0.101
same,composite z-score,[3],0.867
same,composite z-score,[4],0.788
same,composite z-score,[5],-0.0849
same,composite z-score,[6],0.189
same,z-score,[7],-0.309
same,composite z-score,Lefty1,-0.02
same,composite z-score,[8],0.47
same,z-score,[9],-0.759 (inactive)
same,composite z-score,[10],-0.0428
same,z-score,[11],-3.06 (inactive)
same,z-score,[12],0.618 (inactive)
same,z-score,[13],6.12 (inactive)
same,z-score,[14],-1.59 (inactive)
same,composite z-score,[15],0.161
same,composite z-score,[16],-0.0471
same,composite z-score,Torsin-1A (Homo sapiens) [17],0.208
same,composite z-score,Torsin-1A (Homo sapiens) [18],0.402
same,composite z-score,[19],-0.133
C=CCC(OC(C)=O)[C@@H]1[C@@H](N(Cc2ccc(-c3ccccc3)cc2)C(=O)c2cccc3ccccc23)c2cc(OCCCO)ccc2N1C(=O)c1ccc2ccccc2n1 (stereo not given in full),composite z-score,[1],0.952
same,composite z-score,[2],0.138
same,composite z-score,[3],0.16
same,composite z-score,[4],-0.0282
same,composite z-score,[5],0.374
same,composite z-score,[6],0.268
same,z-score,[7],1.14
same,composite z-score,Lefty1,0.565
same,composite z-score,[8],0.139
same,z-score,[9],-0.658 (inactive)
same,composite z-score,[10],0.0553
same,z-score,[11],-1.48 (inactive)
same,z-score,[12],0.321 (inactive)
same,z-score,[13],1.76 (inactive)
same,z-score,[14],-0.505 (inactive)
same,composite z-score,[15],0.306
same,composite z-score,[16],0.237
same,composite z-score,Torsin-1A (Homo sapiens) [17],0.258
same,composite z-score,Torsin-1A (Homo sapiens) [18],0.0374
same,composite z-score,[19],0.0754
Cc1ccc(S[C@]2(C(=O)NCC(C)C)CC(=O)N(C3CCCCC3)[C@@H]2c2ccc(CO)cc2I)cc1,composite z-score,[1],0.464
same,composite z-score,[2],1.17
same,composite z-score,[3],0.558
same,composite z-score,[4],0.166
same,composite z-score,[5],0.0905
same,composite z-score,[6],-0.284
same,z-score,[7],1.28
same,composite z-score,Lefty1,0.0839
same,composite z-score,[8],0.752
same,z-score,[9],1.22 (inactive)
same,composite z-score,[10],0.249
same,z-score,[11],-4.87 (inactive)
same,z-score,[12],-0.88 (inactive)
same,z-score,[13],-0.619 (inactive)
same,z-score,[14],0.413 (inactive)
same,composite z-score,[15],0.411
same,composite z-score,[16],-0.0259
same,composite z-score,Torsin-1A (Homo sapiens) [17],0.314
same,composite z-score,Torsin-1A (Homo sapiens) [18],0.289
same,composite z-score,[19],0.104
C=C(/C(=C/C[C@@H](OC(=O)c1ccncc1)c1ccccc1OCCO)c1cnc2ccccc2c1)C(C)C,composite z-score,[1],1.18
same,composite z-score,[2],0.896
same,composite z-score,[3],0.204
same,composite z-score,[4],0.963
same,composite z-score,[5],1.45
same,composite z-score,[6],1.87
same,z-score,[7],0.494
same,composite z-score,Lefty1,1.65
same,composite z-score,[8],0.869
same,z-score,[9],-1.08 (inactive)
same,composite z-score,[10],0.816
same,z-score,[11],-8.34 (active)
same,z-score,[12],0.556 (inactive)
same,z-score,[13],15.6 (active)
same,z-score,[14],-0.0321 (inactive)
same,composite z-score,[15],1.67
same,composite z-score,[16],0.421
same,composite z-score,Torsin-1A (Homo sapiens) [17],0.799
same,composite z-score,Torsin-1A (Homo sapiens) [18],-0.0593
same,composite z-score,[19],2.22
C=CCNC(=O)[C@@H]1[C@H]2C(=O)O[C@H](c3ccccc3)[C@H](c3ccccc3)N2[C@H](c2ccc(O)cc2)[C@@]12C(=O)Nc1ccc(C#CCCO)cc12,composite z-score,[1],0.111
same,composite z-score,[2],-0.756
same,composite z-score,[3],1.33
same,composite z-score,[4],-1.22
same,composite z-score,[5],-0.773
same,composite z-score,[6],-0.53
same,z-score,[7],-0.0797
same,composite z-score,Lefty1,-0.836
same,composite z-score,[8],1.24
same,z-score,[9],1.05 (inactive)
same,composite z-score,[10],0.177
same,z-score,[11],-2.21 (inactive)
same,z-score,[12],-0.661 (inactive)
same,z-score,[13],0.0384 (inactive)
same,z-score,[14],-0.612 (inactive)
same,composite z-score,[15],-0.955
same,composite z-score,[16],-0.153
same,composite z-score,Torsin-1A (Homo sapiens) [17],-1.05
same,composite z-score,Torsin-1A (Homo sapiens) [18],-0.106
same,composite z-score,[19],-0.736

# Source: PubChem BioAssay
